What all share (assay): PBM binding z-score (relative to random genomic background probes); higher = stronger binding; sequences stand for … in GC…GCGATTGACAGCGTAGAATGAAGG
The test system of test [1] is FXR:RXRa (NR concentration 270 nM, RXRa partner concentration 90 nM). In short, it runs like this:
(§1)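 Binding z-scores take random background probes as their reference. They come from custom Agilent 4×180K protein-binding microarrays incubated 1 h with ligand-free nuclear receptor dimers, with antibodies against each partner (one per run) detecting binding. Scanned fluorescence was regression-normalized.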

Test [2] deals with LXRa:RXRa (NR concentration 270 nM, RXRa partner concentration 90 nM). The gist of the method: as §1
For test [3], the system named is LXRa homodimer (NR concentration 270 nM). The gist of the method:
as §1

The subject of test [4] is LXRb:RXRa (NR concentration 270 nM, RXRa partner concentration 90 nM). The gist of the method:
as §1

Test [5] deals with LXRb homodimer (NR concentration 270 nM). In short, it runs like this: as §1
Test [6] relates to PPARa:RXRa (NR concentration 270 nM, RXRa partner concentration 90 nM). In short, it runs like this: as §1
Test [7] deals with PPARg:RXRa (NR concentration 180 nM, RXRa partner concentration 90 nM). In short, it runs like this:
as §1

Test [8] concerns PPARg:RXRa 270nM:90nM, anti-RXR (NR concentration 270 nM, RXRa partner concentration 90 nM). In short, it runs like this: as §1
Test [9] concerns PPARg:RXRa 30nM:10nM, anti-RXR (NR concentration 30 nM, RXRa partner concentration 10 nM). In short, it runs like this:
as §1

Test [10] deals with PPARg:RXRa 90nM:30nM, anti-RXR (NR concentration 90 nM, RXRa partner concentration 30 nM). The gist of the method:
as §1

Test [11] deals with PPARg:RXRa DBDmut IVT, anti-RXR (DBD mutation: RXRa K156A/R161A, NR concentration 270 nM, RXRa partner concentration 90 nM). The gist of the method: as §1
Test [12] relates to PPARg:RXRa IVT, anti-PPARg (NR concentration 270 nM, RXRa partner concentration 90 nM). In short, it runs like this: as §1
Test [13] has as its system PPARg DBDmut:RXRa IVT, anti-PPARg (DBD mutation: PPARg1 K132A/R137A, NR concentration 270 nM, RXRa partner concentration 90 nM). The gist of the method:
as §1

Test [14] concerns PPARg DBDmut IVT, anti-PPARg (DBD mutation: PPARg1 K132A/R137A, NR concentration 270 nM). In short, it runs like this: as §1
In test [15] the test system is PPARg homodimer (NR concentration 180 nM). In short, it runs like this:
as §1

The subject of test [16] is PXR:RXRa (NR concentration 270 nM, RXRa partner concentration 90 nM). The gist of the method:
as §1

For test [17], the system named is PXR homodimer (NR concentration 270 nM). The gist of the method: as §1
The test system of test [18] is RARa:RXR (NR concentration 270 nM, RXRa partner concentration 90 nM). In short, it runs like this: as §1
For test [19], the system named is RARa homodimer (NR concentration 270 nM). The gist of the method:
as §1

Test [20] concerns RARb:RXRa (NR concentration 270 nM, RXRa partner concentration 90 nM). In short, it runs like this:
as §1

Consider CCTACTGCGCCATTCAGAGGTCATTGATCATATG, for which the PBM binding z-score in [1] was found to be 3.32; in [2], 4.74; in test [3], 7.35; in test [4], 4.35; in test [5] it was 1.54; in test [6] it was 3.8. Moreover, the PBM binding z-score turned out to be 0.615 in [7]; 1.89 in test [8]; 0.275 in [9]; 0.91 in test [10]; 0.443 in [11]; 1.07 in [12]. For the same sequence, the PBM binding z-score in [13] worked out at 0.596; in test [14], 0.708; in test [15], 2.61; in [16], 4.86; in test [17], 2.44; in test [18] it was 4.54. In addition, the PBM binding z-score in [19] turned out to be 1.18; in test [20], 3.05.
Turning to CCTACTGGGCCAAGGTCACTGATCAGTCAAAGCA, the PBM binding z-score was 3.03 in test [1]; 2.64 in [2]; 0.281 in test [3]; 2.79 in [4]; -0.518 in test [5]; 4.1 in test [6]. Besides, the PBM binding z-score amounted to 4.17 in test [7]; 4.62 in [8]; 2.22 in test [9]; 3.93 in test [10]; 4.22 in [11]; 4.98 in test [12]. In addition, the PBM binding z-score is -0.183 in test [13]; -0.598 in [14]; 2.26 in [15]; 3.02 in test [16]; 0.241 in test [17]; 3.49 in [18]. In addition, the PBM binding z-score in [19] came to 0.0362; in test [20], 3.73.
On to CCTAGTGGGCCACGAAAGGTCATTGATTCAGTGA, for which the PBM binding z-score stood at 3.59 in test [1]; 5.34 in [2]; 4.51 in [3]; 4.3 in [4]; 0.26 in test [5]; 4.7 in test [6]. Also, the PBM binding z-score came out at 4.51 in test [7]; 4.88 in test [8]; 2.04 in test [9]; 4.15 in test [10]; 5.45 in test [11]; 5.59 in [12]. The PBM binding z-score in test [13] is 0.164; in [14], -0.293; in [15], 2.95; in test [16], 5.35; in test [17], 1.17; in [18] it was 5.06. The PBM binding z-score in test [19] was 0.966; in test [20], 3.93.
For TGTACAGGGTCAAAGGCCAGAGTACGAATGTCGA, the PBM binding z-score was 7.25 in test [1]; 4.91 in test [2]; -0.0298 in [3]; 4.39 in [4]; 0.326 in test [5]; 6.34 in test [6]. For the same sequence, the PBM binding z-score in test [7] came out at 8.21; in [8], 7.42; in test [9], 5.22; in [10] it was 7.52; in [11] it was 2.29; in test [12], 5.22. Moreover, the PBM binding z-score in [13] was 1.24; in test [14] it was 1.55; in [15] it was 1.87; in test [16], 4.52; in [17], -0.0944; in test [18], 6.38. Also, the PBM binding z-score in test [19] worked out at 0.38; in [20], 4.42.
Consider GTACCAAGGTAAATAGGTCGTTGATGAGTAGGCG, for which the PBM binding z-score in test [1] was 0.0892; in [2] it was 0.228; in [3], -0.0943; in test [4], 0.151; in [5], -0.264; in [6], 1.73. Also, the PBM binding z-score in [7] is 1.37; in test [8] it was 1.34; in test [9], 0.667; in test [10], 0.78; in test [11] it was 1.71; in test [12], 2.84. In addition, the PBM binding z-score in test [13] stood at 0.778; in [14], 0.523; in [15], 0.489; in [16], 0.181; in test [17], 0.0446; in test [18], 0.634. Moreover, the results for the PBM binding z-score in test [19] and in [20] were 0.265 and 0.675, respectively.
As for ATATGTAGTTTAGCTGGGGTCATTCAGACTAGGC, the PBM binding z-score in test [1] came to 4.14; in test [2], 4.3; in test [3], 2.38; in [4], 4.58; in test [5], 1.66; in [6], 4.45. The PBM binding z-score in test [7] is 1.66; in test [8], 2.42; in test [9], 0.899; in test [10], 1.87; in [11], 1.04; in test [12], 1.41. The PBM binding z-score came to 1.71 in [13]; 2.11 in test [14]; 1.95 in [15]; 5.98 in test [16]; 3.93 in [17]; 5.81 in [18]. In addition, the values for the PBM binding z-score in test [19] and in test [20] were 1.36 and 2.74, respectively.
For AGTAAAAGTTCATCTAGGTAACGTAAGATATGCT, the PBM binding z-score in [1] came to 6.26; in test [2], 5.78; in [3], 5.21; in test [4], 3.31; in [5], 1.71; in test [6] it was 4.42. Besides, the PBM binding z-score was found to be 3.98 in test [7]; 3.88 in test [8]; 1.55 in test [9]; 2.54 in test [10]; 0.423 in test [11]; 2.83 in [12]. Besides, the PBM binding z-score in test [13] was determined as 1.21; in test [14], 1.83; in test [15], 2.75; in test [16] it was 4.52; in test [17], 3.57; in [18], 3.39. Further, the PBM binding z-score in [19] is 1.46; in [20], 4.72.

(Values after the supplement of paper PMC6555819.)
